Assay outcomes deposited in PubChem BioAssay by several laboratories.
Anthrax LF prot: blocks Bacillus anthracis lethal factor protease. P15917. multiplex microsphere protease cleavage assay, LF. inhibition, % at 10 µM. hit rate 0.12% among 360,000. AID 588501; also: plate controls were buffer without enzyme for full effect and enzyme alone for no effect
Target sequence (P15917 whole entry, looked up): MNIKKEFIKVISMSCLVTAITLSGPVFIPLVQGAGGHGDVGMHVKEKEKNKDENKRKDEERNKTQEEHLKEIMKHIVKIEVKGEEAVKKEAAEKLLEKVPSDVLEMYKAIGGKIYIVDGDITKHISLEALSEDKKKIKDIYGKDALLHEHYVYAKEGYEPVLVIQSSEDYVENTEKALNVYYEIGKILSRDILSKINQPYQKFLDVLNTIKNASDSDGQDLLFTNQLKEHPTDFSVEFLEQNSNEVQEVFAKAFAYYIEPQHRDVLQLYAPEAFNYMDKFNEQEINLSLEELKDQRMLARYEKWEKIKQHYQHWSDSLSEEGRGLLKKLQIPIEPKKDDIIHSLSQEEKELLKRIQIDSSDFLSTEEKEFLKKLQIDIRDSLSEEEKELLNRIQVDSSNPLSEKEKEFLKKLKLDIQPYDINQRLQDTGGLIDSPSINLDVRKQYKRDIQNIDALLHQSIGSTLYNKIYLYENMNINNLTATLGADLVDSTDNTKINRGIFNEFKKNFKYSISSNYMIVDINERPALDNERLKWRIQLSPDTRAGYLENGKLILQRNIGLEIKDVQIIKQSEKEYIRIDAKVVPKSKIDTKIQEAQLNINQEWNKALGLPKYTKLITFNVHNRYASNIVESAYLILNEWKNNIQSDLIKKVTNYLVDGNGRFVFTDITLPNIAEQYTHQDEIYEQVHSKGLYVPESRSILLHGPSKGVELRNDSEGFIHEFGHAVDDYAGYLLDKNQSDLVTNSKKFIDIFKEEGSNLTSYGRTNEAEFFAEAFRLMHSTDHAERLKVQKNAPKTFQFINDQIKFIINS
BoNT-F LC inh: blocks Botulinum neurotoxin F light chain protease | Multiplex microsphere protease cleavage assay, flow cytometry | inhibition, % at 10 µM | hit rate 0.22% among 360,000 | AID 588497; in the data active = inhibition above about 35%, passing the limit was not always enough; inconclusive = no clear call, values can overlap the other calls; also: plate controls were buffer without enzyme for full effect and enzyme alone for no effect
BoNT A protease: BoNT A light chain protease inhibition | multiplex microsphere protease substrate cleavage, flow cytometry | inhibition, % at 10 µM | hit rate 0.17% among 360,000; also: plate controls were buffer without enzyme for full effect and enzyme alone for no effect
Bead autofluor: compound fluorescence in toxin protease inhibitor counterscreen | hit rate 3.1% among 360,000 | AID 624483 | fluorescence intensity (concentration not given with the values) | compound autofluorescence counterscreen, microsphere flow cytometry; hits give high values; in the data active = fluorescence intensity above about 16000; inconclusive = no clear call, values can overlap the other calls
BJeLR viability: BJeLR cell viability loss. BJeLR (HRASV12) viability, CellTiter-Glo ATP luminescence, 48 h. inhibition, % (no concentration beside the values). hit rate 0.17% among 300,000. AID 1554; in the data active = inhibition above about 50%; inconclusive = no clear call, values can overlap the other calls
Starred values were filed as active, the others as inactive; ? = inconclusive; nt = no result shown. Compounds with a hit are over-represented: about 3.5% of the library has one in this group of screens. Rule as the data show it, unless noted: active = inhibition above about 30%; inconclusive = no clear call, values can overlap the other calls; inactive = below that.

SMILES | Anthrax LF prot | BoNT-F LC inh | BoNT A protease | Bead autofluor | BJeLR viability
O=C(CSc1ncn(-c2ccccc2)n1)Nc1ccc(Br)cn1 | -1 | -1 | 1 | 21921* | 0
CCn1c(-c2cccnc2Cl)nc2cc(Cl)c(Cl)cc21 | -2 | 0 | ? | 23561* | -11
Cc1ccc(S(=O)(=O)N2CCOCC2)cc1C(=O)NNC(=O)c1ccoc1C | -5 | -3 | 0 | 4867 | 0
O=C1CC(N(C(=O)c2ccco2)c2ccc(F)cc2)C(=O)N1c1ccc(F)cc1 (stereo not drawn) | 1 | 11 | ? | 19184* | 0
Cc1ccc(C(=O)Nc2ccc(S(=O)(=O)N3CCOCC3)cc2)cc1 | 2 | -3 | 0 | 2060 | -13
O=S(=O)(c1cccc(-c2nc3ccccc3s2)c1)N1CCCC1 | -3 | -5 | -2 | 23878* | 1
Cc1ccc2c(c1)NCCO2 | -6 | -1 | ? | 23601* | -3
CN1C=CC=C/C1=C1\SC(=S)N(c2ccccc2)C1=O | -4 | -2 | 0 | 3391 | -6
CCCc1nc2c(C)cc(Br)cn2c1Cc1ccc(C)cc1 | -8 | -11 | 3 | 6746 | nt
O=C(O)/C(=N/NC(=O)c1ccc(Cl)cc1)c1ccccc1 | 31* | ? | ? | 4073 | -5
COc1ccc(/C=N/Nc2nc(-c3ccc(C)cc3)c(NC(C)=O)s2)cc1OC | 36* | ? | 3 | 4131 | 9
CC(C)/C=C1\CCc2c([nH]c3ccccc23)C1=O | 7 | 6 | 0 | 3562 | -5
O=C(CSc1ncnc2c1oc1ccccc12)Nc1cccc(Cl)c1 | 1 | -7 | -7 | 21833* | -2
CCOP(=O)(OCC)C(Cc1ccc(OC)c(OC)c1)N=C(c1ccccc1)c1ccccc1 (stereo not drawn) | 0 | 0 | 0 | 5246 | nt
CCCCNC(=O)c1c(C)cc(=O)oc1C | -1 | 0 | 2 | 22316* | 11
CCc1nc2c(OCc3ccc(OC(F)F)cc3)cccn2c1N(C)C(=O)c1ccc(OC)cc1 | -7 | 0 | 0 | 4174 | nt
COc1ccc(C)cc1-n1nnnc1SC/C(O)=C(\C#N)c1nc2ccccc2[nH]1 | 1 | -1 | 0 | 21719* | 4
CCc1nnc(NC(=O)Nc2ccccc2OC)s1 | -7 | 1 | ? | 22103* | -7
Cn1c(CNC(=O)c2ccco2)nnc1SCC(=O)N1CCN(c2ccccc2F)CC1 | 2 | -4 | 1 | 4250 | 3
CC1=Nc2cc(Cl)ccc2Oc2ccccc21 | -2 | 3 | -1 | 4419 | -4
COc1ccc(C(=O)Nc2ccc(S(=O)(=O)N3CCOCC3)cc2)cc1OC | -2 | 0 | 0 | 3268 | 9
CCN(CC)C(=O)CN(c1ccc2c(c1)OCO2)S(C)(=O)=O | 0 | 1 | 0 | 9670 | 8
COc1ccc(-c2nn(-c3ccccc3)cc2/C=C2/SC(=S)N(Cc3ccco3)C2=O)c(C)c1 | 36* | 37* | 30* | 12304 | -18
COCCCNC(=O)c1cccc2c(-c3ccnn3C)coc12 | 4 | 3 | -1 | 3430 | nt
COc1ccc(C2NC(=O)C(C)S2)cc1 (stereo not drawn) | -4 | -9 | -5 | 24997* | 6
SMILES | Anthrax LF prot | BoNT-F LC inh | BoNT A protease | Bead autofluor | BJeLR viability
CCOC(=O)c1cc(-c2ccc(C#N)cc2)nc2c1c(C)nn2CCC#N | -1 | -6 | 0 | 2655 | 14
COc1ccccc1N(CN1CCCC1=O)C(=O)COc1ccccc1 | 0 | -3 | 0 | 16310* | 6
O=C(CNc1cccc(C(F)(F)F)c1)N/N=C/C1CCCCC1 | -3 | -6 | 0 | 2515 | 6
COc1cccc(CNC(=O)C2CCN(C(=O)N(C)C)CC2)c1 | -1 | -2 | 0 | 7067 | -8
O=C(/C=C/c1cccc(Cl)c1)NCc1cccs1 | 0 | -9 | -6 | 21424* | -9
Cc1cc(OCC(=O)N2CCN(c3ccccn3)CC2)cc(C)c1Br | -2 | -2 | -1 | 6095 | -7
CN(C)CCOCCP(=O)(c1ccccc1)c1ccccc1 | 2 | 4 | 1 | 23350* | -15
COc1cccc(N2CCc3c(C)nc4ccc(Cl)cc4c32)c1 | 5 | -8 | -1 | 3742 | 15
COCCn1nnnc1C(c1cc2cc(OC)c(OC)cc2[nH]c1=O)N1CCN(c2ccc(O)cc2)CC1 (stereo not drawn) | 1 | -4 | -1 | 3460 | 4
CCCCCOC(=O)CSc1n[nH]c(=O)[nH]c1=O | 2 | 4 | 2 | 22105* | -4
CN(C)c1nc(-c2ccccn2)nnc1-c1ccccc1 | -1 | -14 | -2 | 4549 | 82*
CCC1Nc2ccccc2-c2nnc(SC)nc2O1 (stereo not drawn) | -7 | -2 | -1 | 2570 | -1
CCOc1ccc2nc(NC(=O)c3ccco3)sc2c1 | -8 | ? | 3 | 3669 | 22
CC(/C=N/NC(=O)c1ccncc1)=C\c1ccc(C(C)C)cc1 | 0 | 1 | 3 | 22320* | 1
CCOC(=O)N1CCC(=NNc2ccc(S(N)(=O)=O)cc2[N+](=O)[O-])CC1 | -1 | -2 | 0 | 3187 | -5
Cc1ccc2nc(NC(=O)Cc3cccs3)sc2c1 | 0 | -6 | -4 | 21273* | -13
COc1ccc(C2=Cc3ccccc3C(CC(=O)C3CC3)N2c2ccc(-c3cc(OC)c(OC)c(OC)c3)cc2)cc1 (stereo not drawn) | -7 | 9 | 6 | 5503 | nt
CC(C)NC(=O)c1ccc2c(=O)n(C3CCCC3)c(=S)[nH]c2c1 | -5 | 2 | 0 | 9824 | 13
Cc1cc(NC(=O)C(=O)c2c(C)[nH]c3ccccc23)no1 | -2 | -3 | 0 | 4157 | 4
O=C1/C(=C/c2cc([N+](=O)[O-])ccc2Cl)N2CCC1CC2 | 5 | -2 | 0 | 16507* | 6
CC1CCN(C(=O)c2ncn3c2c(=O)[nH]c2ccc(Br)cc23)CC1 | 5 | -4 | 0 | 3560 | nt
Cc1nc2sccn2c(=O)c1CCN1CCC(=C(c2ccccc2)c2ccc(F)cc2)CC1 | nt | nt | nt | nt | -12
CCn1cc(C=C2C(=O)c3ccccc3C2=O)c2ccccc21 | 34* | 19 | 70* | 3399 | 5
O=S(Cc1ccccc1)CC(O)(c1ccccc1)c1ccccc1 (stereo not drawn) | -2 | -4 | -2 | 21390* | 12
